Experimental data from PubChem BioAssay.
Activity calls are given as the source filed them. How the calls were made is not given here.

Each molecule was assayed against Pantothenate synthetase (Mycobacterium tuberculosis (strain ATCC 25618 / H37Rv)) (UniProt P9WIL5) (assay: Coupled enzyme confirmation of inhibitors against recombinant Mtb PanC (AID 375;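 further: 0% = full reaction with vehicle and 100% = no enzyme background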)). Settings: coupled enzyme assay; at 10 µM, active compounds read high.
Chain of Pantothenate synthetase (Mycobacterium tuberculosis (strain ATCC 25618 / H37Rv)) (P9WIL5 whole entry, looked up): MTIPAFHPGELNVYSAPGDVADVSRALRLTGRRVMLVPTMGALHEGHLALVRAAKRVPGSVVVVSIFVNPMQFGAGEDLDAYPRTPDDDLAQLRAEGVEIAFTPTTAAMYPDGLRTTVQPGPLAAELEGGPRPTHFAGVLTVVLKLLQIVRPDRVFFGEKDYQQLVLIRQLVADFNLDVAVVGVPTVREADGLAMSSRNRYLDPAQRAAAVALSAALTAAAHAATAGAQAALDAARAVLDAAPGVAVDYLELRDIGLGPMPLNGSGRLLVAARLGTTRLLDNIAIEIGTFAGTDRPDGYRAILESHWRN

| SMILES | inhibition |
| --- | --- |
| CCC(C(=O)NC1CCCC1)N(Cc1ccco1)C(=O)Cn1nnc(-c2ccc(C)cc2)n1 (stereo not given) | 5% (inactive) |
| CSc1ccccc1NC(=O)CN(Cc1ccccc1)S(C)(=O)=O | 0% (inactive) |
| C=CCn1c(COc2ccc(Cl)cc2)nnc1SCC(=O)N1CC(=O)Nc2ccccc21 | 0% (inactive) |
| CCOC(=O)CCCn1nc(C)n2c(cc3sccc32)c1=O | 5% (inactive) |
| O=C(Nc1ccc(Cl)cc1)C1CC=CCC1C(=O)OCC(F)(F)C(F)F (stereo not given) | 0% (inactive) |
| O=c1c2c(nc3nc(COc4ccccc4)[nH]n13)CCC2 | 0% (inactive) |
| Cc1nc2c(=O)oc3ccccc3c2n1-c1ccccc1 | 0% (inactive) |
| Cn1c(=O)[nH]c(=O)c2c1nc(N1CCOCC1)n2CC(O)COc1ccc2ccccc2c1 (stereo not given) | 0% (inactive) |
| CCN1CCN(CCCNC(=O)C2c3ccccc3C(=O)N(C)C2c2ccc(OC)cc2)CC1 (stereo not given) | 0% (inactive) |
| CCN1CCN(C(=O)c2ccc3c(=O)n(C4CCCC4)c(=S)[nH]c3c2)CC1 | 0% (inactive) |
| O=C(O)COc1cccc(NC(=O)C2CCCO2)c1 (stereo not given) | 0% (inactive) |
| Cc1cc(C)n(-c2nc3sc4c(c3c3nnc(SCC(N)=O)n23)CC(C)(C)OC4)n1 | 0% (inactive) |
| CCN(CC)Cc1csc(C(N)=O)c1 | 5% (inactive) |
| Cc1cc(C)n2nc(C(=O)NCc3ccco3)nc2n1 | 3% (inactive) |
| CCOC(=O)CSc1nc2cccnc2n1-c1ccc(F)cc1 | 2% (inactive) |
| O=C(Nc1ccc(CN2CCCCC2)cc1)c1ccc2c(c1)OCO2 | 3% (inactive) |
| O=C(CCCn1c(=O)c2sccc2n(Cc2ccc(F)cc2)c1=O)NCc1ccco1 | 1% (inactive) |
| Cn1c(C(=O)NCC2CCCO2)cc2c(=O)[nH]c3ccccc3c21 (stereo not given) | 8% (inactive) |
| O=C(CCn1c(=O)oc2ccccc21)NCc1ccco1 | 1% (inactive) |
| O=C(c1ccc(Cl)cc1)C1CCN(C(=O)NC2CCCCC2)CC1 | 0% (inactive) |

| SMILES | inhibition |
| --- | --- |
| COc1ccc(C(O)C(CN2CCOCC2)c2ccccc2)cc1F (stereo not given) | 2% (inactive) |
| CC(Sc1nc(-c2ccccc2)cc(C(F)(F)F)n1)C(=O)N1CCCC1 (stereo not given) | 1% (inactive) |
| CC(OC1=CC(=O)CCC1)C(=O)c1ccccc1 (stereo not given) | 2% (inactive) |
| O=C(NCc1ccccn1)c1cccs1 | 0% (inactive) |
| CC(=O)N1CCN(S(=O)(=O)c2ccc(S(=O)(=O)NCC(C)C)cc2)CC1 | 5% (inactive) |
| CCc1ccc(NC(=O)CSc2nnc(Cc3cccn3C)n2-c2ccc(OC)cc2)cc1 | 0% (inactive) |
| CCCCNC(=O)c1nc2ncc(Br)cn2n1 | 2% (inactive) |
| O=C(CSc1nnnn1-c1ccccc1Cl)Nc1ccc2c(c1)OCCO2 | 8% (inactive) |
| CCOC(=O)N1CCN(S(=O)(=O)c2cc(Cl)c(OC)cc2Cl)CC1 | 0% (inactive) |
| COC(=O)c1ccccc1S(=O)(=O)N(CCCN1CCOCC1)Cc1cccs1 | 0% (inactive) |
| COc1ccc(C2CC(c3cccs3)n3nc(N)nc3N2)cc1 (stereo not given) | 0% (inactive) |
| COc1ccc(C)cc1-n1nnnc1SCC(=O)Nc1cc(C)on1 | 0% (inactive) |
| COc1cccc(-c2nc(CS(=O)(=O)CC(=O)NCc3ccc(Cl)cc3)c(C)o2)c1 | 0% (inactive) |
| CCC(=O)Oc1ccc2c(C)cc(=O)oc2c1C | 2% (inactive) |
| O=C(C1CC1)N(Cc1ccco1)c1nc(-c2ccccc2)cs1 | 1% (inactive) |
| CCN(CC)CCCN1C(=O)C(=O)/C(=C(/O)c2ccc(C)cc2)C1c1ccccn1 (stereo not given) | 3% (inactive) |
| Cc1nccn1CCCN1C(=O)OC2(CCCCC2)C1(C)O (stereo not given) | 0% (inactive) |
| COc1ccc(-c2noc(CCC(=O)Nc3nc4ccccc4s3)n2)cc1 | 0% (inactive) |
| O=C(NCc1ccco1)c1cccn2c(=O)c3sccc3nc12 | 4% (inactive) |
| CC(C)(C)OC(=O)N1CCOCCOCCN(C(=O)OC(C)(C)C)CCOCCOCC1 | 0% (inactive) |
